Several values for one entry are separate records, joined by “and”; a condition that tells them apart may be missing. Equal entries are not always repeated. Records with an inconclusive call do not appear. A call without a number means that no potency is given here. Where a structure was tested more than once in an assay, its records may differ in their call. Activity calls are given as the source filed them. Unless noted, calls come from the whole dose curve.
biological target: Peroxisome proliferator-activated receptor delta (Homo sapiens) (UniProt Q03181); test: qHTS assay to identify small molecule agonists of the peroxisome proliferator-activated receptor delta (PPARd) signaling pathway (AID 743212); settings: HEK293H PPARd-UAS-bla, beta-lactamase FRET ratio, 17 h; series mostly up to 62.6 µM
Sequence (Q03181 whole entry, looked up): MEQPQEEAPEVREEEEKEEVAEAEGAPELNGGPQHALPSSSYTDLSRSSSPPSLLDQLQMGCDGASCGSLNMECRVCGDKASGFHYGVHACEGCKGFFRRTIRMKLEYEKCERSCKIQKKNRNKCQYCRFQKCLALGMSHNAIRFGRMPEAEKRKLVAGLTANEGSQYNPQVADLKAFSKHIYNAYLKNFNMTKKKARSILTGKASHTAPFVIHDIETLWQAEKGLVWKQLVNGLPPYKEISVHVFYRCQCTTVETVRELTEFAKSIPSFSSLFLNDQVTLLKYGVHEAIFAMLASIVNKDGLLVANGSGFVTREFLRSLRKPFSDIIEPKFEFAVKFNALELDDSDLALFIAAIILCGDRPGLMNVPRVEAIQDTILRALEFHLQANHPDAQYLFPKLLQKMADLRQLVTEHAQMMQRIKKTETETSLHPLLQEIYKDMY
Summary of the method: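 HEK293H UAS-bla reporter cells, human PPARd system; compounds delivered in DMSO after 5 h plating, then at 37 C. Beta-lactamase FRET read, 2 h RT substrate step.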

| Structure (SMILES) | Potency |
| --- | --- |
| CCN(N=O)C(N)=O | inactive |
| Cc1c(COC(=O)[C@@H]2[C@H](/C=C(\Cl)C(F)(F)F)C2(C)C)cccc1-c1ccccc1 | inactive |
| CC(C)c1ccc(CO)cc1 | inactive |
| O=[N+]([O-])c1c(Cl)c(Cl)c(Cl)c(Cl)c1Cl | inactive |
| CC(C)C(=O)OCC(C)(C)C(OC(=O)C(C)C)C(C)C (stereo unspecified) | inactive |
| C#CCOS(=O)OC1CCCCC1Oc1ccc(C(C)(C)C)cc1 (stereo unspecified) | inactive |
| CCOc1cc(C=O)ccc1O | inactive |
| COc1ccc(C(CN(C)C)C2(O)CCCCC2)cc1 (stereo unspecified) | inactive |
| CCOP(=S)(OCC)O/N=C(\C#N)c1ccccc1 | inactive |
| COC(=O)c1sccc1S(=O)(=O)NC(=O)Nc1nc(C)nc(OC)n1 | inactive |
| NNC(=S)NN | inactive |
| CCOc1cc(Oc2ccc(C(F)(F)F)cc2Cl)ccc1[N+](=O)[O-] | inactive |
| NCc1cccnc1 | inactive |
| NC(=S)Nc1ccccc1 | inactive |
| O=P(Oc1ccccc1)(Oc1ccccc1)Oc1ccccc1 | inactive |
| Nc1c(Cl)cc([N+](=O)[O-])cc1Cl | inactive |
| CC(C)(c1cc(Cl)c(O)c(Cl)c1)c1cc(Cl)c(O)c(Cl)c1 | inactive |
| CCCCCCOC(=O)c1ccccc1C(=O)OCCCCCC | inactive |

| Structure (SMILES) | Potency |
| --- | --- |
| O=Cc1ccco1 | inactive |
| N[C@@H](Cc1ccc(N(CCCl)CCCl)cc1)C(=O)O | inactive |
| Oc1cc(Cl)ccc1Oc1ccc(Cl)cc1Cl | inactive |
| CCCCCc1cc(O)cc(O)c1 | inactive |
| ClC1C(Cl)C(Cl)C(Cl)C(Cl)C1Cl (stereo unspecified) | inactive |
| C=C(C)C(=O)OCC1CO1 (stereo unspecified) | inactive |
| O=C(CCl)c1ccccc1 | inactive |
| C=C(C)[C@H]1Cc2c(ccc3c2O[C@@H]2COc4cc(OC)c(OC)cc4[C@@H]2C3=O)O1 | inactive |
| CCC(=O)O[C@H]1CC[C@H]2[C@@H]3CCC4=CC(=O)CC[C@]4(C)[C@H]3CC[C@]12C | inactive |
| CCCCCCCCOC(=O)c1ccccc1C(=O)OCCCCCCCC | inactive |
| CCCCC(CC)COC(=O)c1ccc(C(=O)OCC(CC)CCCC)c(C(=O)OCC(CC)CCCC)c1 (stereo unspecified) | inactive |
| Nc1ccncc1 | inactive |
| CC(C)(C)c1ccccc1O | inactive |
| c1nc[nH]n1 | inactive |
| Nn1cnnc1 | inactive |
| Cc1ccccc1[N+](=O)[O-] | inactive |
| O=S(=O)(Oc1ccc(Cl)cc1)c1ccc(Cl)cc1 | inactive |

tested on: not listed separately; test: qHTS assay to identify small molecule antagonists of the peroxisome proliferator-activated receptor delta (PPARd) signaling pathway - cell viability counter screen (AID 743213; active = well fitted cell-killing curve with a large enough effect in the repeat runs; note: nearly all actives have a fitted effect of over 50% in size; note: potency is the fitted concentration of half-maximal effect); settings: PPARd-bla HEK293H viability, CellTiter-Glo luminescence, 17 h; series mostly up to 62 µM
Summary of the method: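 Luminescence from CellTiter-Glo, added after the bla read and incubated 30 min at room temperature, gives viability of HEK293H PPARd-bla cells exposed to compounds for 17 h at 37 C with 300 nM L165041.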

| Structure (SMILES) | Potency |
| --- | --- |
| CN(C)c1ccc(C(=O)c2ccc(N(C)C)cc2)cc1 | inactive |
| CCN(N=O)C(N)=O | inactive |
| Cc1c(COC(=O)[C@@H]2[C@H](/C=C(\Cl)C(F)(F)F)C2(C)C)cccc1-c1ccccc1 | inactive |
| CC(C)c1ccc(CO)cc1 | inactive |
| O=[N+]([O-])c1c(Cl)c(Cl)c(Cl)c(Cl)c1Cl | inactive |
| CC(C)C(=O)OCC(C)(C)C(OC(=O)C(C)C)C(C)C (stereo unspecified) | inactive |
| C#CCOS(=O)OC1CCCCC1Oc1ccc(C(C)(C)C)cc1 (stereo unspecified) | inactive |
| CCOc1cc(C=O)ccc1O | inactive |
| COc1ccc(C(CN(C)C)C2(O)CCCCC2)cc1 (stereo unspecified) | inactive |
| COC(=O)c1sccc1S(=O)(=O)NC(=O)Nc1nc(C)nc(OC)n1 | inactive |
| NNC(=S)NN | inactive |
| CCOc1cc(Oc2ccc(C(F)(F)F)cc2Cl)ccc1[N+](=O)[O-] | inactive |
| NCc1cccnc1 | inactive |
| NC(=S)Nc1ccccc1 | inactive |
| O=P(Oc1ccccc1)(Oc1ccccc1)Oc1ccccc1 | inactive |
| Nc1c(Cl)cc([N+](=O)[O-])cc1Cl | inactive and 4.36 µM (active) |
| CC(C)(c1cc(Cl)c(O)c(Cl)c1)c1cc(Cl)c(O)c(Cl)c1 | inactive |
| CC(C)Oc1cc(-n2nc(C(C)(C)C)oc2=O)c(Cl)cc1Cl | inactive and 27.5 µM (active) |

| Structure (SMILES) | Potency |
| --- | --- |
| CCCCCCOC(=O)c1ccccc1C(=O)OCCCCCC | inactive |
| O=Cc1ccco1 | inactive |
| N[C@@H](Cc1ccc(N(CCCl)CCCl)cc1)C(=O)O | inactive |
| Oc1cc(Cl)ccc1Oc1ccc(Cl)cc1Cl | 28 µM (active) and inactive |
| Nc1ccc(Cl)cc1N | inactive |
| CCCCCc1cc(O)cc(O)c1 | inactive |
| ClC1C(Cl)C(Cl)C(Cl)C(Cl)C1Cl (stereo unspecified) | inactive |
| C=C(C)C(=O)OCC1CO1 (stereo unspecified) | inactive |
| O=C(CCl)c1ccccc1 | inactive |
| CCC(=O)O[C@H]1CC[C@H]2[C@@H]3CCC4=CC(=O)CC[C@]4(C)[C@H]3CC[C@]12C | inactive |
| CCCCCCCCOC(=O)c1ccccc1C(=O)OCCCCCCCC | inactive |
| CCCCC(CC)COC(=O)c1ccc(C(=O)OCC(CC)CCCC)c(C(=O)OCC(CC)CCCC)c1 (stereo unspecified) | inactive |
| CC(C)(C)c1ccccc1O | inactive |
| c1nc[nH]n1 | inactive |
| Nn1cnnc1 | inactive |
| Cc1ccccc1[N+](=O)[O-] | inactive |
| O=S(=O)(Oc1ccc(Cl)cc1)c1ccc(Cl)cc1 | inactive |

biological target: Peroxisome proliferator-activated receptor delta (Homo sapiens) (UniProt Q03181); test: qHTS assay to identify small molecule antagonists of the peroxisome proliferator-activated receptor delta (PPARd) signaling pathway (AID 743215; active = well fitted inhibition curve with a large enough effect in the signal ratio in the repeat runs, not every such curve was filed as active; the % refers to the signal ratio;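 note: cells stimulated with agonist L165041 at 300 nM final during compound exposure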; note: potency is the fitted concentration of half-maximal effect); settings: HEK293H PPARd-UAS-bla, beta-lactamase FRET ratio, antagonist, 17 h; series mostly up to 62 µM
Summary of the method: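 PPARd-bla HEK293H cells (UAS-bla reporter) preincubated 5 h, then given compound plus 300 nM final L165041 agonist for 17 h at 37 C. Beta-lactamase activity read by LiveBLAzer B/G FRET substrate fluorescence after 2 h at room temperature.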

| Structure (SMILES) | Potency |
| --- | --- |
| COc1ccc(C(CN(C)C)C2(O)CCCCC2)cc1 (stereo unspecified) | inactive |
| CCOP(=S)(OCC)O/N=C(\C#N)c1ccccc1 | inactive |
| NCc1cccnc1 | inactive |
| Nc1c(Cl)cc([N+](=O)[O-])cc1Cl | inactive |
| CC(C)Oc1cc(-n2nc(C(C)(C)C)oc2=O)c(Cl)cc1Cl | inactive |
| N[C@@H](Cc1ccc(N(CCCl)CCCl)cc1)C(=O)O | inactive |
| C=C(C)[C@H]1Cc2c(ccc3c2O[C@@H]2COc4cc(OC)c(OC)cc4[C@@H]2C3=O)O1 | 4.9 µM (active) and inactive |
| CCC(=O)O[C@H]1CC[C@H]2[C@@H]3CCC4=CC(=O)CC[C@]4(C)[C@H]3CC[C@]12C | inactive |
| CCCCCCCCOC(=O)c1ccccc1C(=O)OCCCCCCCC | inactive |
| c1nc[nH]n1 | inactive |
| O=S(=O)(Oc1ccc(Cl)cc1)c1ccc(Cl)cc1 | inactive |

Source: PubChem BioAssay (Tox21)
